From PubChem BioAssay AID485313 (National Center for Advancing Translational Sciences (NCATS), 2010)
Screen size: about 320,000 compounds; about 7,600 (2.4%) were called active. Roughly 3% stayed inconclusive and do not appear here. The call rests on the fitted dose curve; in most records, active means well fitted activation curve with a large enough effect; inconclusive means small, poorly fitted or top-dose-only effect; inactive means no such curve, though single readings can be large or run the other way. Only a selection was taken, and actives are over-represented in it overall.

Assay: qHTS Assay for NPC1 Promoter Activators; further: nearly all actives have a fitted effect of over 60% in size;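 on activation: reporter is driven by a mutant NPC1 promoter; % of control where 0% means no effect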
Settings: Huh7 NPC1 promoter luciferase reporter, 24 h; series mostly up to 9.22 µM; activation: at the top concentration
How it was run: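 Stably transfected Huh7 (NPC1 promoter→luciferase), 1500 cells/well in Opti-MEM + 10% FBS, 2 h settle, then compound 24 h at 37 °C. Luminescence after 10 min with Amplite reagent.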
Potency means the concentration at half of the fitted maximal effect.

SMILES | activation | Potency
CSc1nnc2ccc(-c3ccc(C)cc3)nn12 | -3.85% (inactive) | –
CC(=O)c1sc(NC(=O)C2=NN(c3ccccc3)C(=O)CC2)nc1C | -2.55% (inactive) | –
CCc1ccc(NC(=O)N2CCN(c3ccccc3)CC2)cc1 | 9.63% (inactive) | –
C=CCN(CC=C)C(=O)CN1C(=O)c2ccccc2C1=O | -3.84% (inactive) | –
COc1cccc(-c2nc3cc(C)ccc3o2)c1 | – | 3160 nM (active)
CCOc1ccc(NC(=O)CN(C)C(=O)Cn2c(=O)cnc3ccccc32)cc1OCC | -0.76% (inactive) | –
COC(=O)c1ccc(C23CC4(C2)[C@H](CN(Cc2cccnc2)[C@@H]4c2ccccc2)C3c2ccc(Cl)nc2)cc1 (stereo partly drawn) | -3.01% (inactive) | –
COc1ccc(CNC(=O)c2cc(=O)c3c(C)cc(C)cc3o2)cc1 | 1.79% (inactive) | –
c1ccc(-c2noc(-c3cccs3)n2)nc1 | – | 398 nM (active)
O=c1c2ccccc2ccc2ccc(P(=O)(O)O)cc12 | -2.15% (inactive) | –
CN(C(=O)CSc1nnc(-c2ccc(C(C)(C)C)cc2)n1C)C1CCS(=O)(=O)C1 (stereo not drawn) | 1.03% (inactive) | –
CCOc1ccccc1NC(=O)Cc1cccs1 | -7.01% (inactive) | –
Cc1ccc(C(=O)NCC(c2cccs2)N(C)C)cc1S(=O)(=O)N1CCOCC1 (stereo not drawn) | 3.21% (inactive) | –
CCCCN(C(=O)C1=NN(c2cc(C)ccc2C)C(=O)CC1)c1c(N)n(CCC)c(=O)[nH]c1=O | -0.22% (inactive) | –
Cc1ccccc1Nc1nc(-c2cccnc2)cs1 | – | 1780 nM (active)
O=C1C=C(c2cccc(Cl)c2O)C[C@@H](c2ccc(F)cc2)C1 | -0.0087% (inactive) | –
C=CCN(CC=C)S(=O)(=O)c1ccc(C(=O)Nc2sc3c(c2C(N)=O)CCCCC3)cc1 | -8.3% (inactive) | –
CC(=O)NC(c1cccs1)c1cc(Br)c2cccnc2c1O (stereo not drawn) | -34.6% (inactive) | –
Cc1ccc(-c2cn(S(=O)(=O)c3cccc([N+](=O)[O-])c3)nc2N)cc1 | -1.34% (inactive) | –
COC(=O)c1ccc(COC(=O)CNC(=O)c2cccc(OC)c2)o1 | -0.517% (inactive) | –
O=C(O)c1ccc2c(c1)C(=O)N(c1ccc(/C=C/C(=O)c3ccccc3)cc1)C2=O | 4.16% (inactive) | –
CCOC(=O)c1sc(NC(=O)COc2ncnc3ccccc23)c(C(=O)OCC)c1C | 0.322% (inactive) | –

SMILES | activation | Potency
CCOCCc1nn2c(=O)cc(CSCC(=O)Nc3cccc(C)c3C)nc2s1 | -1.6% (inactive) | –
CCc1ccc(CN(C)C(C)C(=O)Nc2ccc(S(=O)(=O)N3CCCC3)cc2)cc1 (stereo not drawn) | -4.34% (inactive) | –
CC(=O)c1ccc(N2CCN(C(=O)CCc3ccccc3)CC2)cc1 | -1.38% (inactive) | –
Cc1ccc(C(=O)c2c(NC(=O)c3ccccc3)sc(C)c2C)cc1 | 0.539% (inactive) | –
CCCc1cc(-c2nc(-c3ccc(C)cc3)cs2)ccn1 | 1.46% (inactive) | –
CCC(=O)Nc1sc(C(=O)Nc2ccccc2)c(C)c1C(=O)OC | – | 794 nM (active)
Brc1ccc(-c2csc(N/N=C/c3cccnc3)n2)cc1 | 3.01% (inactive) | –
CC1(C)CC(=O)C=C(c2ccc3ncccc3c2)C1 | -0.503% (inactive) | –
O=C(CC1C(=O)NCCN1CC(c1ccccc1)c1ccccc1)NCC1CCOCC1 (stereo not drawn) | -1.68% (inactive) | –
Cn1c(SCC(=O)Nc2ccc(N3CCOCC3)cc2)nnc1C(F)(F)F | 21.8% (inactive) | –
CCCn1c(N)c(N(CCOC)C(=O)C2CCCC2)c(=O)[nH]c1=O | -2.43% (inactive) | –
Cc1cc(CO)nn1-c1ccc([N+](=O)[O-])cc1 | -0.734% (inactive) | –
Cn1c(N)c(C(=O)COC(=O)COc2ccc(Cl)cc2)c(=O)n(C)c1=O | -2.38% (inactive) | –
COc1ccc(CCNC(=O)COC(=O)C2CC2C)cc1 (stereo not drawn) | -0.82% (inactive) | –
COc1cc2ccccc2cc1C(=O)Nc1nc(C)c(C(C)=O)s1 | – | 3980 nM (active)
Cc1ccc(C(=O)NNc2ncnc3ccccc23)cc1 | – | 3160 nM (active)
COc1cc(OC)cc(C(=O)NNC(=O)CCOc2ccccc2OC)c1 | -0.0783% (inactive) | –
CC(=O)Nc1ccc(NC(=O)COC(=O)c2ccccc2C(=O)c2ccccc2)cc1 | 1.63% (inactive) | –
Cc1cc(C#N)c(SCC(N)=O)nc1-c1ccc(F)cc1 | 0.168% (inactive) | –
CN=c1scc(-c2cc(OC)ccc2OC)n1/N=C/c1c(C)[nH]c2ccccc12 | -0.11% (inactive) | –
O=[N+]([O-])c1cccc(/C=N/Nc2ncc(Br)cn2)c1 | – | 2820 nM (active)
CCN(CC)CCCNC(=O)COc1ccc2oc3c(c2c1)CCCC3 | -11.7% (inactive) | –

SMILES | activation | Potency
COc1ccc(-c2noc(CSc3ccc(C)cc3)n2)cc1 | -2.46% (inactive) | –
CN(Cc1cnccn1)C(=O)c1cc(COc2cccc(C(F)(F)F)c2)on1 | 20.7% (inactive) | –
CN(CC(=O)Nc1ccc(Cl)cc1)C(=O)c1ccc(COc2ccccc2)cc1 | -7.01% (inactive) | –
CN(CC(=O)Nc1ccc(OC(F)(F)F)cc1)C(=O)C1CCC1 | -1.1% (inactive) | –
Cc1nc2ccc(NC(=O)C3CCCCC3)cc2s1 | 19.3% (inactive) | –
COC(=O)Cc1[nH]n(-c2nc3ccccc3s2)c(=O)c1C(C)=Nc1ccc(OC)cc1 | -16% (inactive) | –
COc1cc2ccccc2cc1C(=O)Nc1ccncc1 | 16.7% (inactive) | –
COc1ccc(NC(=O)c2ccc(C#CC(C)(C)O)cc2)cc1 | 8.18% (inactive) | –
CN(Cc1cccnc1)C(=O)c1cc(COc2ccc3ncccc3c2)on1 | -17.8% (inactive) | –
O=C(c1ccc(Cl)nc1)N1CCN(S(=O)(=O)c2ccc3c(c2)OCCO3)CC1 | -8.95% (inactive) | –
Cn1ccnc1SCC(=O)Nc1ccc2c(c1)OCCO2 | – | 2510 nM (active)
Cc1cc(C(=O)Nc2nnc(C3CC3)s2)c(C)s1 | – | 3550 nM (active)
Cc1ccc(OCc2cc(C(=O)N(C)CCc3ccccc3)no2)cc1C | – | 2820 nM (active)
Cc1cccc(NC(=O)c2ccc3nsnc3c2)c1C | 12.2% (inactive) | –
COc1ccc(C)cc1NC(=O)c1cc(-c2ccccc2)nc2c1cnn2C(C)C | -0.793% (inactive) | –
COc1ccc(-c2nn(-c3ccccc3)cc2/C=C\C(=O)Nc2ccc(C(=O)O)cc2)cc1 | -2.75% (inactive) | –
COCCn1c(C)cc(C2=NNC(=Nc3ccc(F)cc3)SC2)c1C | – | 2510 nM (active)
Cc1ccc(Nc2nc(N)nc(CSc3nnc(C)s3)n2)cc1 | – | 2510 nM (active)
Nc1c(C(=O)OCC(=O)Nc2ccc(OC(F)F)cc2)[nH]c(=O)[nH]c1=O | 0.835% (inactive) | –
COc1cc(OC)c(N2CC(C(=O)Nc3cc(Cl)ccc3N3CCOCC3)CC2=O)cc1Cl (stereo not drawn) | -16.2% (inactive) | –
N#Cc1ccc(CSc2nnc3ccccn23)cc1 | 0.241% (inactive) | –
Cc1cccc(C)c1OC(=O)CSc1nnc(-c2ccccc2)o1 | -0.799% (inactive) | –

SMILES | activation | Potency
COc1ccc(S(=O)(=O)Nc2ccc3cn[nH]c3c2)cc1[N+](=O)[O-] | 1.87% (inactive) | –
CCCCCN1CC(O)=C(c2nc(-c3ccc(Cl)cc3)cs2)C1=N | 0.95% (inactive) | –
Cc1cc(C)nc(N/N=C/c2c(C)oc3ccccc23)n1 | -5.87% (inactive) | –
CCOC(=O)c1ccc(N/C(=N/S(=O)(=O)c2ccccc2)c2ccccc2)cc1 | -1.97% (inactive) | –
Clc1ccc(-c2cc(-c3ccccn3)on2)c(Cl)c1 | – | 100 nM (active)
Cc1ccnc(N2C(=O)c3ccc([N+](=O)[O-])cc3C2=O)c1 | -0.192% (inactive) | –
COc1ccc(OCCNC(=O)c2cc(C3CC3)nc3c2cnn3C(C)C)cc1 | -2.78% (inactive) | –
Cc1nn(C)cc1/C=N/NC(=O)c1sc2ccccc2c1Cl | 5.43% (inactive) | –
O=C(O)Cc1sc(-c2ccccc2)nc1-c1cccs1 | 0.359% (inactive) | –
CCN(CC)S(=O)(=O)c1ccc(C)c(NC(=O)COc2ccc(Br)cc2Cl)c1 | -4.98% (inactive) | –
Cc1ccc(-n2c(C)cc(/C=C(\C#N)C(=O)NCC3CCCO3)c2C)cc1 (stereo not drawn) | – | 3160 nM (active)
COc1ccc(C(=O)/C=C/c2ccc(OC3CSC3)cc2)cc1 | -2.72% (inactive) | –
N#C/C(=C(/O)COC(=O)COc1ccc(Cl)cc1)c1nc2ccccc2[nH]1 | -1.83% (inactive) | –
CC(=O)c1c(C)[nH]c(C(=O)COc2ccc3c(C)cc(=O)oc3c2)c1C | -17.6% (inactive) | –
Cc1ccccc1CSCC(=O)NC(=O)NC(C)(C)C | -3.16% (inactive) | –
CC1CCN(C(=O)COC(=O)c2cc(=O)[nH]c3ccccc23)CC1 | – | 3550 nM (active)
O=C(Nc1ccccc1)N1CCC(C(=O)N2CCN(Cc3ccccc3)CC2)CC1 | 3.24% (inactive) | –
CCN(C(=O)COC(=O)Cc1c(F)cccc1Cl)c1c(N)n(Cc2ccccc2)c(=O)[nH]c1=O | -0.302% (inactive) | –
NC(=O)Cc1ccc2sc(-c3ccccc3)nc2c1 | – | 3550 nM (active)
O=C(NCCCN1CCN(c2ccc(F)cc2)CC1)Nc1ccc([N+](=O)[O-])cc1 | -1.46% (inactive) | –
Cc1ccc(C(=O)OCC(=O)NCc2cc(C)c(O)c(C)c2)cc1S(=O)(=O)N1CCCCC1 | 0.848% (inactive) | –
CCOC(=O)c1ccc(NC2Nc3cc(C)nn3S2)cc1 (stereo not drawn) | 2.46% (inactive) | –

SMILES | activation | Potency
COc1ccc(C(=O)O/N=C(\N)c2ccccn2)cc1[N+](=O)[O-] | – | 2510 nM (active)
NS(=O)(=O)c1ccc2nc(NC(=O)CS(=O)(=O)c3ccc(F)cc3)sc2c1 | 1.23% (inactive) | –
COc1ccccc1/C=C/C(=O)OCC(=O)NC1CCCCCC1 | -2.47% (inactive) | –
COc1ccc(NS(=O)(=O)c2cccc(C(=O)NCCc3ccc(S(N)(=O)=O)cc3)c2)cc1 | 0.498% (inactive) | –
Cc1cnc(C(=O)OCC(=O)N2CCc3ccccc32)cn1 | 9.65% (inactive) | –
CC(C)n1c(COc2ccccc2)nc2ccccc21 | 5.01% (inactive) | –
Cc1ccc(S(=O)(=O)N2CC(O)C[C@H]2C(=O)OCC(=O)Nc2ccc(N3CCOCC3)cc2)cc1C (stereo partly drawn) | -1.79% (inactive) | –
COc1ccc(-c2nc3n(c2Br)CCC3)cc1 | – | 2820 nM (active)
CCN(CC)S(=O)(=O)c1ccc(N2CCOCC2)c(NC(=O)C(C)Oc2ccc(F)cc2)c1 (stereo not drawn) | -6.62% (inactive) | –
COc1ccccc1C(=O)Nc1ccc(OCC(=O)N2CCCCC2)cc1 | -1.21% (inactive) | –
O=C(c1ccc(Cl)c(S(=O)(=O)N2CCCCCC2)c1)N1CCN(c2ccc(O)cc2)CC1 | -2.16% (inactive) | –
COc1cccc(-c2nnc(SCCOc3ccc4c(C)cc(=O)oc4c3)o2)c1 | 0.563% (inactive) | –
Cn1c(-c2ccc(C(F)(F)F)cc2)cc2onc(-c3ccccc3)c2c1=O | – | 398 nM (active)
COC(=O)/C(=C1\Oc2ccc(C(C)(C)C)cc2S1)C(F)(F)F | – | 3550 nM (active)
CCCCn1c(N)c(N(CC(C)C)C(=O)c2cnc(C)cn2)c(=O)[nH]c1=O | -5.43% (inactive) | –
CCCCCCOC(=O)NCC(O)c1ccccc1 (stereo not drawn) | – | 3980 nM (active)
NS(=O)(=O)c1ccc(CCNC(=O)COC(=O)COc2cccc(C(F)(F)F)c2)cc1 | -6.93% (inactive) | –
Cc1cccc(-c2nc(Nc3ccc(O)cc3)c3ccccc3n2)c1 | -1.56% (inactive) | –
Cc1cc([N+](=O)[O-])ccc1NC(=O)C1CCCO1 (stereo not drawn) | 0.298% (inactive) | –
N#Cc1ccc(C2=CC(=O)C[C@H](c3ccc(Cl)cc3)C2)cc1 | 7.18% (inactive) | –
